Measured values published in the supplement of paper PMC9399229.
Structures can show the parent of a compound that is named as a salt. In all, about 1,900 compounds were measured (“relative cell viability (CellTiter-Glo), compound plus cabozantinib, relative to the cabozantinib arm (arm median 1.05; reference not stated)”: median about 1.1, lowest 2% from about 0.15 on). What follows is part of a selection rich in the lowest values, with near analogues and random picks from the rest.

These compounds were tested on Hep3B (assay: relative cell viability (CellTiter-Glo), compound plus cabozantinib, relative to the cabozantinib arm (arm median 1.05; reference not stated) (fraction); higher = more viable cells (less growth inhibition)). Conditions: cabozantinib 2 µM; 4 days.

Row | Structure (SMILES) | relative cell viability
1 | CC(C)N(CCCNC(=O)Nc1ccc(C(C)(C)C)cc1)C[C@H]1O[C@@H](n2ccc3c(N)ncnc32)[C@H](O)[C@@H]1O | 1.07
2 | O=C1c2c(O)cc(O)cc2O[C@H](c2cc(O)c(O)c(O)c2)[C@H]1O [Dihydromyricetin] | 0.985
3 | CC(C)[C@H](O)C(=O)N[C@@H](C)C(=O)N[C@@H]1C(=O)N(C)CCc2ccccc21 | 1.01
4 | CCN(c1cc(-c2ccc(CN3CCOCC3)cc2)cc(C(=O)NCc2c(C)cc(C)[nH]c2=O)c1C)C1CCOCC1 | 0.911
5 | CN1CCN(CCCNc2ncc(Cl)c(-c3cc4c(C(=O)NC5CC5)cccc4s3)n2)CC1 | 1.1
6 | CCNC(=O)CCC/C=C\C[C@@H]1[C@@H](/C=C/[C@@H](O)CCc2ccccc2)[C@H](O)C[C@@H]1O [Bimatoprost] | 1.16
7 | C[C@H]1CO[C@@H]2Cn3cc(C(=O)NCc4ccc(F)cc4F)c(=O)c(O)c3C(=O)N12 | 1.1
8 | Cc1noc(NS(=O)(=O)c2ccc(N)cc2)c1C [Sulfisoxazole] | 1.01
9 | CCOc1nc2cccc(C(=O)OCc3oc(=O)oc3C)c2n1Cc1ccc(-c2ccccc2-c2noc(=O)[nH]2)cc1 [Azilsartan Medoxomil] | 1.22
10 | O=C(Nc1ncc(SCCN2CCCC2)s1)[C@]1(c2ccc(S(=O)(=O)C3CC3)cc2)C[C@H]1C1CCCCC1 | 0.963
11 | CCOc1cc(C(=O)N2CCC(N3CCN(C)CC3)CC2)ccc1Nc1ncc2c(n1)N(C1CCCC1)c1ccccc1C(=O)N2C | 0.703
12 | CC(C=CC1(O)C(C)=CC(=O)CC1(C)C)=CC(=O)O (stereo not drawn) [Abscisic Acid (Dormin)] | 1.08
13 | O=c1c2ccccc2oc2ccccc12 [Xanthone] | 1.08
14 | Cc1cc(F)c(Nc2ncnc3cc(OCc4ccccc4)ccc23)cc1O | 1.05
15 | O=NO [Sodium Nitrite] | 1.09
16 | CCc1c(C(=O)NCCc2ccc(N3CCCCC3)cc2)[nH]c2ccc(Cl)cc12 | 0.997
17 | CC(C)(C#N)c1cc(Cn2cncn2)cc(C(C)(C)C#N)c1 [Anastrozole] | 1.1
18 | C/C(O)=C(\C#N)C(=O)Nc1ccc(C(F)(F)F)cc1 [Teriflunomide] | 0.922
19 | CC[C@H](c1ccc(O)cc1)[C@@H](CC)c1ccc(O)cc1 [Hexestrol] | 1.19
20 | CC(C(=O)O)c1ccc2c(c1)CC(=O)c1ccccc1S2 (stereo not drawn) [Zaltoprofen] | 1.17
21 | CSc1cccc(Nc2ncc3cc(-c4c(Cl)cccc4Cl)c(=O)n(C)c3n2)c1 | 0.748
22 | OCC(CO)N[C@H]1C[C@](O)(CO)[C@@H](O)[C@H](O)[C@H]1O [Voglibose] | 1.28
23 | Nc1nc(O)c2ncn(CCC(CO)CO)c2n1 [Penciclovir] | 1.08
24 | O=C(Nc1ccccc1)c1ccccc1O [Salicylanilide] | 1.1
25 | O=C(Nc1cc(C(F)(F)F)cc(C(F)(F)F)c1)c1cc(Cl)ccc1O | 0.122
26 | CC(ONC(=O)c1cc(C(F)(F)F)cc(C(F)(F)F)c1)C(=O)Nc1ccc(Cl)cc1 (stereo not drawn) | 1.15
27 | O=C(O)Cc1cccc(OCCCN(Cc2cccc(C(F)(F)F)c2Cl)CC(c2ccccc2)c2ccccc2)c1 | 1.15

Row | Structure (SMILES) | relative cell viability
28 | CCOC(=O)c1ccc(N2NC(=O)C(=Cc3ccc([N+](=O)[O-])o3)C2=O)cc1 | 1.02
29 | CCOCC(O)COc1ccc(NC(=O)CC[S+](C)C)cc1 (stereo not drawn) [Suplatast Tosylate] | 1
30 | CC1(C)CNc2cc(NC(=O)c3cccnc3NCc3ccncc3)ccc21 [Motesanib Diphosphate (AMG-706)] | 1.09
31 | C=CC(=O)Nc1cccc(Nc2nc(Nc3ccc(NC4CN(CCF)C4)cc3OC)ncc2C(F)(F)F)c1 | 0.885
32 | Cc1ccc(S(=O)(=O)n2c(N)nc3ccccc32)cc1 [ML130 (Nodinitib-1)] | 1.2
33 | Cc1ccc2c(=O)c3cccc(CC(=O)O)c3oc2c1C [DMXAA (Vadimezan)] | 1.17
34 | O=c1cc(CN2CCOCC2)occ1OCCCCCSc1ccnc2cc(C(F)(F)F)ccc12 | 1.13
35 | Cc1c(-c2ccc(O)cc2)n(Cc2ccc(OCCN3CCCCCC3)cc2)c2ccc(O)cc12 [Bazedoxifene HCl] | 0.867
36 | Cc1cccc(-c2[nH]c(CNc3ccccc3F)nc2-c2ccc3ncnn3c2)n1 | 1.1
37 | CC(C=CC(=O)NO)=CC(C)C(=O)c1ccc(N(C)C)cc1 (stereo not drawn) [Trichostatin A (TSA)] | 0.165
38 | CNCc1ccc(C)c(NC(=O)c2ccc(Nc3nc(-c4ccccc4)c4ccccc4n3)cc2)c1 | 0.858
39 | CC(C)N(CC[C@H](c1ccccc1)c1cc(CO)ccc1O)C(C)C | 1.1
40 | O=C(c1cccc(Cl)c1F)N1CCN(Cc2cccc(Nc3nccs3)n2)CC1 | 1.06
41 | Clc1ccc(NN=C(c2ccccc2)c2ccccn2)nc1 | 0.087
42 | O=C(Nc1cccc(Cl)c1)c1ccccn1 | 1.02
43 | C[C@H](CCC(=O)O)[C@H]1CC[C@H]2[C@@H]3C[C@H](O)[C@@H]4C[C@H](O)CC[C@]4(C)[C@H]3CC[C@]12C [Hyodeoxycholic acid (HDCA)] | 1.11
44 | COC(=O)[C@H](CCSC)NC(=O)c1ccc(NC[C@@H](N)CS)cc1-c1ccccc1 | 1.16
45 | NC1(Cc2ccc(Cl)cc2)CCN(c2ncnc3[nH]ccc23)CC1 | 0.989
46 | COc1nc(-c2ccc3c(c2)OCO3)n(-c2ccc(NC(=O)CSc3ccccc3)cc2)n1 [SecinH3] | 1.24
47 | C[C@@H]1CC(=O)NN=C1c1ccc(NN=C(C#N)C#N)cc1 [Levosimendan] | 1.15
48 | Cc1coc2c1C(=O)C(=O)c1c-2ccc2c1CCCC2(C)C [Tanshinone IIA] | 0.985
49 | Nc1nc(N)c2nc(-c3cccc(O)c3)c(-c3cccc(O)c3)nc2n1 | 0.944
50 | COc1ccc(C(=O)Nc2sc3c(c2C(N)=O)CCCC3)cc1OC | 1.03
51 | Cc1ccc(NC(=O)C2(c3ccc4c(c3)OC(F)(F)O4)CC2)nc1-c1cccc(C(=O)O)c1 [VX-809 (Lumacaftor)] | 0.168
52 | CN(C)CCOc1ccc(/C(=C(/CCCl)c2ccccc2)c2ccccc2)cc1 [Toremifene Citrate] | 1.06
53 | CC(C)C[C@H](NC(=O)[C@H](Cc1ccccc1)NC(=O)c1cnccn1)B(O)O [Bortezomib (PS-341)] | 0.396
